# PubChem BioAssay AID2685 (National Center for Advancing Translational Sciences (NCATS), 2010)
# Out of some 320,000 compounds screened, about 2,100 (0.66%) were called active. Another 53% or so got no clear call; they are omitted. The call rests on the fitted dose curve; in most records, active means well fitted inhibition curve with a large enough effect in the signal ratio, with a control signal flat (not every such curve was filed as active); inconclusive means small, poorly fitted or top-dose-only effect, or effect the other way, or a change in a side signal; inactive means flat fitted curve, though single readings scatter; the % refers to the signal ratio. Shown is part of a subset that was picked to be rich in actives.
# Assay: qHTS Assay for Lipid Storage Modulators in Drosophila S3 Cells;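 on cell number change: cells counted by Cell Tracker Red CMTPX staining in the red channel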; on lipid storage change, negative = inhibition: on the % scale 0 is the no-effect control and ±100 the full control effect
# Conditions: BODIPY lipid droplet fluorescence, 18-24 h, cells fed with added oleic acid; cell number change: measured here: cell count max response; series mostly up to 46.1 µM; lipid storage change, negative = inhibition: at the top concentration
# Procedure, shortened: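 Drosophila S3 cells loaded with oleic acid (400 uM, as added) and compounds at several concentrations; lipid droplets imaged by 488-nm laser-scanning cytometry, 500–530 nm intensity and object ratio to cell channel. Percent activity normalized to 20 uM Triacsin C.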
# Potency means the concentration at half of the fitted maximal effect.
SMILES,"lipid storage change, negative = inhibition",cell number change [%],Potency,outcome
Cc1nc2scc(C)n2c(=O)c1S(=O)(=O)NCCc1ccc(Cl)cc1,–,-15.9,–,inactive
Cc1ccc(N2CCN(S(=O)(=O)c3ccc4c(c3)n(C)c(=O)c(=O)n4C)CC2C)cc1 (stereo not drawn),-1.8% (inactive),9.1,–,–
Cc1cc(C)n(CC(=O)NC2CCCc3c2cnn3-c2ccccc2F)n1 (stereo not drawn),1.73% (inactive),-1.7,–,–
COc1ccc(C(C)=O)cc1COC(=O)c1cc(C)oc1C,16.1% (inactive),-12.2,–,–
O=C(CNc1ccc(Br)cc1)c1ccccc1,1.32% (inactive),-10.1,–,–
Cc1cc(C)nc(Sc2ccc([N+](=O)[O-])cc2[N+](=O)[O-])n1,–,-6.83,16.4 µM (active),–
Cc1ccc(N=Nc2ccc3ccccc3c2O)cc1,–,1.47,0.058 µM (active),–
CCN(CC)S(=O)(=O)c1ccc(S(=O)(=O)N2CCCC2)cc1,-3.92% (inactive),4.33,–,–
Cc1cc2c(cc1S(=O)(=O)N1CCN(c3ccccc3)CC1)OCCN2C,–,-3.46,–,inactive
O=S(=O)(N/N=C\C=C\c1ccccc1)c1ccc(Cl)cc1,–,-34.4,11.6 µM (active),–
CCN(CC)C(=O)c1cccc2c1C(=O)c1ccccc1-2,9.17% (inactive),11.5,–,–
COCCCn1c(C(=O)N2CCOCC2)cc2c(=O)n3ccccc3nc21,-8.57% (inactive),17.7,–,–
Cc1ccc(-c2csc(NC(=O)CN3CCC(C(N)=O)CC3)n2)cc1,–,-18.5,–,inactive
CN1CCN(C(=O)/C=C/c2ccc([N+](=O)[O-])cc2)CC1,-0.257% (inactive),-5.05,–,–
Cc1ccc(C)c(OCCC(=O)Nc2cccc(S(=O)(=O)N3CCCCC3)c2)c1,–,-9.88,7.31 µM (active),–
O=C(NC1CCCC1)C(c1ccsc1)N(C(=O)Cc1cccs1)c1ccc(F)cc1 (stereo not drawn),-14.8% (inactive),-21.2,–,–
CCCCn1c(=O)[nH]c(=O)c2c1nc(-c1ccc(-c3ccccc3)cc1)n2C,–,-2.7,3.66 µM (active),–
CCOC(=O)c1c(-c2ccccc2)csc1NC(=O)CSc1nc(N)cc(N)n1,13.1% (inactive),11.6,–,–
COc1ccc(NC(=O)C2CCCN2C(=O)NCc2ccccc2)c(OC)c1 (stereo not drawn),5.39% (inactive),-2.72,–,–
CCOc1ccc(NC(=O)CCC(=O)NNC(=O)c2ccco2)cc1,18.2% (inactive),–,–,–
NC(=O)c1ccc(Oc2ccc(-c3nnco3)cc2)c([N+](=O)[O-])c1,–,16.7,–,inactive
O=C(N/N=C/c1ccc(O)cc1)c1csc2c1CCCC2,-8.69% (inactive),–,–,–
Cc1ccccc1OCC(=O)OCC(=O)NC1CCCCCC1,–,-24.2,–,inactive [at 0.0737 µM]

SMILES,"lipid storage change, negative = inhibition",cell number change [%],Potency,outcome
Cc1ccc(NC(=O)CSc2ccccc2NC(=O)c2ccccc2)cc1Cl,–,-20,20.6 µM (active),–
COc1ccc(CNC(=O)[C@H](C)NC(=O)C2CCN(S(=O)(=O)c3ccc(F)cc3)CC2)cc1,–,3.44,18.4 µM (active),–
O=C1[C@H](O)[C@@H](O)C(=O)N1Cc1ccccc1,–,24.4,–,inactive
O=C(Nc1ccc(S(=O)(=O)N2CCCCC2)cc1)C1CC1,–,19.3,–,inactive
CCCOc1ccc(C(=O)O/N=C(\CC)c2ccc(C)cc2)cc1,17.6% (inactive),8.23,–,–
COc1ccc(N2CCN(CC(=O)Nc3cc(C)on3)CC2)cc1,–,7.54,–,inactive
CC(Oc1cccc(Cl)c1)C(=O)Nc1ccccc1N1CCCCC1 (stereo not drawn),-4.15% (inactive),7.85,–,–
Cc1ccnc(NC(=O)/C=C/c2cccs2)c1,-0.722% (inactive),-3.66,–,–
CCn1c(=O)cc(OCC(=O)Nc2ccccc2N2CCN(C)CC2)c2ccccc21,-3.92% (inactive),6.65,–,–
C/C(=N/Nc1ccccc1[N+](=O)[O-])c1ccc([N+](=O)[O-])cc1,7.53% (inactive),22.2,–,–
O=C(CCN1C(=O)/C(=C/c2ccco2)SC1=S)Nc1ccc(C(=O)O)c(O)c1,–,-0.876,–,inactive
Cc1ccc(S(=O)(=O)Nc2nc3ccccc3nc2NCc2ccc3c(c2)OCO3)cc1C,1.16% (inactive),-0.718,–,–
CN(CC(=O)OCC(N)=O)S(=O)(=O)c1ccc(Cl)cc1,11.6% (inactive),-16.4,–,–
O=C(N/N=C/c1cccnc1)c1ccc(NC(=O)c2ccc(Cl)cc2)cc1,–,0.451,0.13 µM (active),–
COc1ccc(OC)c(CNc2ncc(-c3ccc(F)cc3)n2C)c1,–,-16.1,32.6 µM (active),–
O=C(CCCn1c(SCc2cccc(F)c2)nc2ccccc2c1=O)NCC1CCCO1 (stereo not drawn),-7.37% (inactive),-0.301,–,–
COCCN(C(=O)c1ccccc1F)c1nnc(-c2ccc(OC)cc2)s1,–,-15.3,18.4 µM (active),–
Cc1ccsc1C=Nc1ccc(O)cc1,-2.45% (inactive),-20.6,–,–
COCCCNC(=O)CN(c1cc(OC)ccc1OC)S(=O)(=O)c1ccccc1,–,13.9,–,inactive
O=C(Cc1ccc(Cl)cc1)NNS(=O)(=O)c1ccc([N+](=O)[O-])cc1,-7.64% (inactive),7.62,–,–
COC(=O)Cn1c(=NC(=O)c2cc(OC)cc(OC)c2)sc2cc(OC)ccc21,-18.2% (inactive),-0.279,–,–
CCOC(=O)c1ccc(NC(=O)CSc2nnc(-c3ccncc3)n2C)cc1,21.9% (inactive),3.98,–,–
Cc1cc(C)c2c(=O)cc(C(F)(F)F)oc2n1,9.56% (inactive),15.1,–,–

SMILES,"lipid storage change, negative = inhibition",cell number change [%],Potency,outcome
O=[N+]([O-])c1cccc(/C=N/NS(=O)(=O)c2ccccc2)c1,-12.4% (inactive),-12.3,–,–
CC1Cc2ccccc2C(CCc2ccccc2)=N1 (stereo not drawn),-0.249% (inactive),-1.48,–,–
COc1cccc(NC(=O)CSc2nnc3cc(C)nc(N)n23)c1,17.2% (inactive),-13.7,–,–
O=C(COc1ccccc1)NC(NC(=S)Nc1ccccc1C(=O)O)C(Cl)(Cl)Cl (stereo not drawn),0.637% (inactive),-4.52,–,–
COc1ccc(N2C(=O)CC(N(CCc3ccc(OC)c(OC)c3)C(=S)Nc3ccccc3)C2=O)cc1 (stereo not drawn),-6.57% (inactive),-11.8,–,–
COc1ccc(Cl)cc1NC(=O)C1CCCN(S(=O)(=O)c2cccc3nonc23)C1 (stereo not drawn),–,8.35,–,inactive
CCCNC(=O)C(Cc1ccccc1)NS(=O)(=O)c1ccc2c(c1)CCC(=O)N2 (stereo not drawn),8.28% (inactive),–,–,–
Cc1ccc(-c2ccc(=O)n(CCC(=O)N3CCN(Cc4ccccc4)CC3)n2)cc1,–,–,–,inactive
Cc1ccsc1C(=O)OCC(=O)NC1CCS(=O)(=O)C1 (stereo not drawn),-5.35% (inactive),0.0545,–,–
O=C1/C(=C/c2cccs2)COc2ccccc21,-5.09% (inactive),-6.21,–,–
Cc1cccc(-n2ncc3c2CCCC3NC(=O)CCN2CCCO2)c1C (stereo not drawn),-7.74% (inactive),-19.9,–,–
COc1ccc2[nH]cc(CCNC(=O)COc3cc(C)cc4oc(=O)cc(C)c34)c2c1,-23.1% (inactive),-0.087,–,–
COc1ccc(NC(=O)C2CCCN2C(=O)NCc2ccccc2)cc1OC (stereo not drawn),2.15% (inactive),1.64,–,–
COC(C(=O)Nc1ccnn1C1CCN(Cc2ccccn2)CC1)c1ccccc1 (stereo not drawn),-3.44% (inactive),-9.38,–,–
CCCCn1c(SCC(=O)N(C)C)nnc1-c1ccncc1,11.4% (inactive),9.01,–,–
CN(C(=O)CCn1c(=S)oc2ccccc21)c1ccc(F)cc1,7.47% (inactive),7.52,–,–
CCOc1c([N+](=O)[O-])cc2c(C)c(C(=O)N3CCN(C)CC3)oc2c1OCC,15.5% (inactive),-1.04,–,–
CN(NS(=O)(=O)c1ccc(F)cc1)c1ncc(C(F)(F)F)cc1Cl,7.85% (inactive),-16.4,–,–
COc1cc(OC)c(CN2CCCN(C)CC2)cc1Br,8.41% (inactive),15.5,–,–
COc1ccc(-c2cc(C(=O)c3c(N)n(C)c(=O)n(C)c3=O)c3ccccc3n2)cc1,15.1% (inactive),0.639,–,–
Cc1cc(N=Nc2c(O)c3ccccc3[nH]c2=O)ccc1N=Nc1ccc(C(=O)N(C)C)cc1,–,-11.6,20.6 µM (active),–
CCCN(C(=O)c1ccc([N+](=O)[O-])c(C)c1)c1c(N)n(Cc2ccccc2)c(=O)[nH]c1=O,-11% (inactive),-21.6,–,–
Cc1ccc(OCC(=O)N2CCCC(CO)(CCOc3ccccc3)C2)cc1 (stereo not drawn),–,13.9,14.6 µM (active),–

SMILES,"lipid storage change, negative = inhibition",cell number change [%],Potency,outcome
CCOc1c(Br)cc(CNc2ccc(N3CCOCC3)cc2)cc1OC,–,-20.8,–,inactive
O=C(c1ccc(NS(=O)(=O)c2cccc([N+](=O)[O-])c2)cc1)N1CCCCCC1,18.1% (inactive),-11.1,–,–
O=C(CCS(=O)(=O)c1ccccc1)Nc1ncc([N+](=O)[O-])s1,–,-3.6,4.61 µM (active),–
CC(=O)Nc1ccc(OCC(=O)N2CCC(Cc3ccccc3)CC2)cc1,-0.754% (inactive),-1.18,–,–
C=CCn1c(SC(F)F)nc2scc(-c3ccco3)c2c1=O,–,0.451,0.058 µM (active),–
O=C(CSc1ccc(Cl)cc1)Nc1ncccn1,-22.8% (inactive),8.97,–,–
CCOC(=O)[C@H]1[C@H]2COc3ccc(Cl)cc3[C@@H]2N2C(=O)c3cc(C)ccc3NC(=O)[C@@]12C,–,–,1.64 µM (active),–
CC(NC(=O)Cc1ccc(S(=O)(=O)N2CCOCC2)s1)c1ccc(Cl)c(Cl)c1 (stereo not drawn),–,-8.77,–,inactive
COc1ccccc1CC(=O)Nc1cc(OC)c(NC(=O)c2ccccc2)cc1OC,–,-14.4,–,inactive
CCn1c(=O)c(C(=O)NCc2ccccc2OC)c(O)c2ccccc21,–,3.38,–,inactive
O=C(O)c1ccc(NS(=O)(=O)c2cc(Cl)ccc2Cl)cc1,-4.19% (inactive),3.91,–,–
CNC(=S)NNC(=O)c1ccc(=O)n(Cc2ccc(Cl)cc2Cl)c1,14.6% [at 9.22 µM] (inactive),-1.09,–,–
COc1ccc(CNC(=O)c2ccc(Cl)c(S(=O)(=O)N3CCOCC3)c2)cc1OC,–,-21,1.64 µM (active),–
COc1ccc(CCNC(=O)CNC(=O)c2ccccc2Br)cc1OC,–,19.2,–,inactive
COc1ccccc1N1CCN(C(=O)/C=C/c2cccc([N+](=O)[O-])c2)CC1,–,9.07,–,inactive
Cn1c(=O)c2c(nc(NCCCO)n2CCc2ccccc2)n(C)c1=O,-17.7% (inactive),-21.6,–,–
O=C1CC(C(=O)Nc2ccc(C(=O)O)cc2)C(c2ccccc2)O1 (stereo not drawn),-2.1% (inactive),-9.22,–,–
Cc1ccc(N2CCN(S(=O)(=O)N3CCCCC3)CC2)c(C)c1,-0.445% (inactive),18.1,–,–
O=C(NC1CCCC1)C(c1c(F)cccc1Cl)N(C(=O)c1csnn1)C1CC1 (stereo not drawn),–,-12.9,16.4 µM (active),–
CC1(C)Cc2cccc(OCC(=O)NCc3ccc(F)cc3)c2O1,20.4% (inactive),2.51,–,–
